# Screen size: about 330,000 compounds; about 1,700 (0.52%) were called active. The sample as a whole holds a higher share of actives than the screen did. A number with no mark means an inactive call. Calls come from the whole dose curve; as a rule, active = well fitted inhibition curve with a large enough effect; inconclusive = small, poorly fitted or top-dose-only effect; inactive = no such curve, though single readings can be large or run the other way.
# Target: Beta-lactamase (Escherichia coli (strain K12)) (UniProt P00811)
# Experiment: qHTS Inhibitors of AmpC Beta-Lactamase (assay without detergent); note: nearly all actives have a fitted effect of over 20% in size
# Conditions: AmpC nitrocefin hydrolysis, absorbance 480 nm, 0.0001% Triton; series mostly up to 57.1 µM; activity change, negative = inhibition: at the top concentration
# Description: NIH Molecular Libraries Probe Production Network [MLPCN] NIH Chemical Genomics Center [NCGC] Assay Provider: Professor Brian Shoichet, UCSF Assay Overview: This aggregation profiling approach exploits the sensitivity of aggregate formation to detergent. Inhibition of b-lactamase is measured in the presence and absence of 0.01% Triton X-100. This particular assay had the prescence of 0.01% Triton X-100. See Pubchem assay "Promiscuous and Specific Inhibitors of AmpC Beta-Lactamase (assay without detergent)" for related screen. Compounds that inhibit only in the absence of detergent are considered likely promiscuous aggregators. A screen of 1,030 compounds was performed in Brian Shoichet's lab in 96-well format. AmpC activity was measured by following the absorbance at 480 nm. Nitrocefin is a chromogenic substrate: while nitrocefin is yellow (lmax 390 nm), the product of its hydrolysis is red (lmax 486 nm, 17,000 M-1). AmpC beta lactamase was provided by Shoichet Lab, UCSF.
# Buffer: 20 mM phosphate buffer, pH 7.0 Triton X-100: No Detergent screen: 0.0001%, Detergent screen: 0.01%. Reagents/Controls: Buffer in columns 3 and 4 as negative control (no enzyme). 5.3 nM AmpC in columns 1, 2, 5-48. Titration of UCSF compound 9 control (from 10 mM, then 1:2) pin-transferred to column 2. Column 1 is neutral (100% activity). Assay Steps: Six uL of reagents were dispensed to 1536-well Greiner black clear bottom plates. Compounds and controls (23 nL) were transferred via Kalypsys PinTool. The plates were incubated for 15 min at room temperature, and then 2 uL of 800 uM solution of nitrocefin was added to start the reaction. The plates were immediately transferred to and read every 20 seconds for 4 min on ViewLux (Perkin-Elmer) High-throughput CCD imager using 480 nm absorbance protocol. During dispense, reagent bottles were kept submerged into 4 deg C water bath. Keywords: NIH Roadmap, MLSCN, MLI, MLSMR, qHTS, NCGC, AmpC Beta-Lactamase, Aggregation
# Potency is the fitted concentration of half-maximal effect.
# Beta-lactamase (Escherichia coli (strain K12)), sequence (P00811 whole entry, looked up): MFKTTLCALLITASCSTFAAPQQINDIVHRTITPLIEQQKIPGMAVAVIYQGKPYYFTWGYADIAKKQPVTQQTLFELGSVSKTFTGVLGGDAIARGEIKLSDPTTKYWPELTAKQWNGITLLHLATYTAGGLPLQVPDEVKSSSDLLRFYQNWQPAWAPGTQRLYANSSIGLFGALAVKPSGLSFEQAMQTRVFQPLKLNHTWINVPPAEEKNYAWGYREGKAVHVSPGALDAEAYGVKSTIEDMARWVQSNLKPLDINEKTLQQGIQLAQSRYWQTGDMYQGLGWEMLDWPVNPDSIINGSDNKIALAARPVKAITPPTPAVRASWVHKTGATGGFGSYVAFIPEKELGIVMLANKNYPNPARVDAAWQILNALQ
Structure (SMILES),Potency,"activity change, negative = inhibition [%]"
Cc1cc2ccccn2c1C(=O)c1cccc(F)c1,–,-22.5
Cc1ccc(C(C[N+](=O)[O-])c2c(C)cc3ccccn23)cc1 (stereo unspecified),22.4 µM (active),–
O=C(NCC(c1ccco1)N1CCc2ccccc2C1)c1ccccc1Cl (stereo unspecified),–,-3.02
Cc1ccccc1Cn1nc(C)c(NC(=O)C(F)(F)F)c1C,–,2.13
O=C(Cc1ccccc1)NCC1OCCc2ccccc21 (stereo unspecified),–,-17.1
Cc1cccc(C(=O)OCC(=O)Nc2sc3c(c2C#N)CCC3)c1,–,-5.45
CN(C)Cc1c(O)ccc2c(=O)c(-c3ccccc3Cl)coc12,–,-14.4
O=S(=O)(Nc1ncccn1)c1ccc(NS(=O)(=O)c2cccc(Cl)c2Cl)cc1,–,-27.4
COc1ccccc1C(=O)COC(=O)COc1ccc(C#N)cc1,–,-21.5
Cc1nn(Cc2ccc(F)cc2)c(C)c1NC(=O)c1cccnc1Cl,–,-7.61
Cc1nc(Cl)c2oc3ccccc3c2n1,0.158 µM (active),–
CCn1c(SCC(=O)Nc2ccc(OC)c(OC)c2)nnc1-c1c[nH]c2ccccc12,0.631 µM (active),–
O=C(NCc1ccc(Cl)cc1)C1CCN(S(=O)(=O)c2cccs2)CC1,–,-18.9
Cc1ccc(C(=O)NNC(=O)CSc2nnc3ccccn23)cc1,–,-13.5
O=S(=O)(NCc1ccco1)c1cnc(Cl)c(Cl)c1,–,-20.1
O=C(O)c1ccc(/C=C2\SC(=S)N(NC(=O)c3ccc(Br)cc3)C2=O)cc1,–,-30.6
CCOc1ccc(N2C(=O)CSC2=NC#N)cc1,–,-31.8
O=C(CN(c1cccc(Cl)c1)S(=O)(=O)c1ccccc1)NN=C1CCCC1,–,-55.4
CCOC(=O)C1CCCN(C(=O)CSc2nnc3nc(C)cc(C)n23)C1 (stereo unspecified),–,122
Cc1ccc(N2C(=O)C3N=NN(CC(=O)N4N=C(c5cccc6ccccc56)CC4c4ccccc4)C3C2=O)cc1 (stereo unspecified),–,-30.7
CC(=NCc1ccco1)c1c(C(F)(F)F)[nH]n(-c2nc3ccccc3s2)c1=O,–,-14.9
CCN(CC(=O)Nc1ccc(Cl)c(S(=O)(=O)N(C)C)c1)Cc1nc2ccccc2c(=O)[nH]1,–,-6.1
O=C(NCc1ccc(Cl)cc1)C(=O)NCC1CCCN1S(=O)(=O)c1cccs1 (stereo unspecified),35.5 µM (active),–
Nc1nc2n(n1)C(c1ccco1)CC(c1ccc(Cl)c(Cl)c1)N2 (stereo unspecified),–,82.4
Cc1ccc(NC(=O)CC2C(=O)N(Cc3ccccc3)C(=S)N2NC(=O)c2cccc(F)c2)c(C)c1 (stereo unspecified),31.6 µM (active),–
COc1cccc(/C=N/NC(=O)CNC(=O)c2ccc(S(=O)(=O)N3CCOCC3)cc2)c1OC,–,8.54

Structure (SMILES),Potency,"activity change, negative = inhibition [%]"
Cc1ccc(-n2c(C)cc(/C=C(\C#N)C(=O)NCC3CCCO3)c2C)cc1 (stereo unspecified),–,116
CC(=O)Nc1cccc(C(=O)OCC(=O)Nc2nnc(-c3ccccc3)o2)c1,–,-23.2
O=C1CCN(Cc2ccc([N+](=O)[O-])cc2)CCN1[C@H](CO)Cc1ccccc1,–,87.8
COc1ccc(CCNC(=O)C(=O)NCC2CCCN2S(=O)(=O)c2cccs2)cc1OC (stereo unspecified),31.6 µM (active),–
Cc1ccc(CNC(=O)CCNS(=O)(=O)c2cccc3nonc23)cc1,–,-10.5
C=CCNCCCCOc1ccccc1,–,0.575
CCOc1c2ccc(C(=O)NCc3ccc4c(c3)OCO4)cc2nn1C,0.316 µM (active),–
COc1cccc2c1OCC1COc3c(c(=O)n(C)c(=O)n3C)C21 (stereo unspecified),–,-17.4
O=C(CSc1nc2ccccc2c(=O)[nH]1)Nc1nc(-c2ccc(Br)cc2)cs1,–,-21.7
Nc1cc(N)nc(SCC(=O)Nc2cccc(S(=O)(=O)N3CCCCC3)c2)n1,25.1 µM (active),–
Cc1nc(SCC(=O)N2CCc3ccccc3C2)c2c(C)c(C)sc2n1,0.158 µM (active),–
CC(C)CCN1NC2(CCC(C)CC2)NC1=S (stereo unspecified),–,-6.11
Cc1ccc(NC2=C(Cl)C(=O)OC2OC(=O)c2ccccc2C)cc1 (stereo unspecified),3.98 µM (active),–
CC(=O)Nc1ccc(C(=O)OCC(=O)Nc2ccc([N+](=O)[O-])cc2C(F)(F)F)cc1,–,-22.3
O=C(CCN1C(=O)C2C3CCC(C3)C2C1=O)Nc1ccc(Cl)cc1Cl (stereo unspecified),–,15.2
CCC(C(=O)Nc1ncccn1)(C(F)(F)F)C(F)(F)F,–,-12.8
CCOC(CNC(=O)C(=O)NCC(c1ccco1)N1CCN(c2ccc(OC)cc2)CC1)OCC (stereo unspecified),–,66.9
CCC(=O)N(Cc1ccccc1)c1ccccn1,–,-9.04
Cc1ccc(CCC(=O)Nc2ncc(Cc3cc(Cl)ccc3Cl)s2)o1,20 µM (active),–
CC(=O)N1CCN(S(=O)(=O)c2c(F)cc(F)c(Cl)c2F)CC1,–,-2.46
CC1CCCN(Cc2nc3c(c(=O)n(C)c(=O)n3C)n2CC(=O)c2ccccc2)C1 (stereo unspecified),–,123
O=C(O)C1CCCN(S(=O)(=O)c2cccc3cccnc23)C1 (stereo unspecified),–,-14.6
O=C(CSC(=S)N1CCOCC1)c1ccccc1,–,-17
Cc1ccc(Cc2cnc(N)s2)o1,–,-19.5
COC(=O)C1(C)NC(c2ccc(F)cc2)C2C(=O)N(c3ccccc3)C(=O)C21 (stereo unspecified),–,-7.33

# — PubChem BioAssay AID485341 (National Center for Advancing Translational Sciences (NCATS), 2010)
